# Screening data from PubChem.
# SW480 rerep: inducers of DNA re-replication in SW480 colon cancer cells; SW480 DNA re-replication, Hoechst DNA content imaging, 48 h; Potency, µM (highest dose often 46.1 µM), inactives show top-dose re-replication activation, actives largely listed as activators; actives 1.8% (n = 340,000); also: % of control where 0% means no effect; nearly all actives have a fitted effect of over 55% in size
#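 Compounds, transferred as 23 nL by pin tool, were incubated with cells for 48 hr; DNA content per nucleus was then quantified by Hoechst staining and fluorescence plate imaging.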
# ELG1 repair inh: inhibitors of ELG1-dependent DNA repair in HEK293T cells | HEK293T ELG1-luciferase reporter, luminescence, 16 h; DNA damage induced by 5-fluorouridine | Potency, µM (highest dose often 46.1 µM), inactives show at the highest dose activity change, negative = inhibition, hits mostly inhibitors | actives 2.3% (n = 330,000); also: % is scaled to controls: 0 for no effect and ±100 for the full control effect; nearly all actives have a fitted effect of over 55% in size
#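 Reporter activity after DNA damage by 5-fluorouridine is monitored. Compound-treated cells incubate 16 hr at 37 °C, then ONE-Glo is added for 30 min before luminescence reading.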
# Gal4-VP16 FLuc: inhibits Gal4-VP16 luciferase reporter, ROR gamma counter-screen. Potency, µM (doses to about 53.6 µM), without a hit: at the highest dose activity, negative = inhibition, hits mostly inhibitors. actives 3.5% (n = 310,000). Drosophila S2 Gal4-VP16 UAS-luciferase, luminescence, 20 h;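 also: Gal4-VP16 expression switched on by copper sulfate through the metallothionein promoter; % is scaled to controls: 0 for no effect and ±100 for the full control effect; nearly all actives have a fitted effect of over 50% in size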
# RORgamma inh: ROR gamma (mouse) transcription inhibition; Drosophila S2 Gal4-RORgamma UAS-luciferase reporter, 20 h; Potency, µM (doses to about 53.6 µM), for the others: top-dose activity change, negative = inhibition, most hits filed as inhibitors; actives 5.4% (n = 310,000); AID 2551; also: % is scaled to controls: 0 for no effect and ±100 for the full control effect; nearly all actives have a fitted effect of over 60% in size
# Target sequence (P51450 whole entry, looked up, the tested form may be a part): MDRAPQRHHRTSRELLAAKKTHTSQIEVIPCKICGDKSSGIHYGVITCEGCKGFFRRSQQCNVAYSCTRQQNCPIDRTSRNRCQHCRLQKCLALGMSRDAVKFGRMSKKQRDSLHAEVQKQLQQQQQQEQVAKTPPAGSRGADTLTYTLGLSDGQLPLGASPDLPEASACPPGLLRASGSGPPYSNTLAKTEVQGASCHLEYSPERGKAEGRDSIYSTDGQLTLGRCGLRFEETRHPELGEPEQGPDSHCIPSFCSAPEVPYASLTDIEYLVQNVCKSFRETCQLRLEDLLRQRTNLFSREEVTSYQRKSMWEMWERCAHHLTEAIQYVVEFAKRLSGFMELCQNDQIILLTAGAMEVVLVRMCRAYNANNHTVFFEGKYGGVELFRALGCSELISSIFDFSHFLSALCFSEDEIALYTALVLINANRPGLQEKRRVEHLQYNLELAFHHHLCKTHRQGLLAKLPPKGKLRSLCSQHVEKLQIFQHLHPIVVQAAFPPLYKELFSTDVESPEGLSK
#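 Read-out: Photinus luciferase luminescence; inhibitors lower reporter signal. Insect Schneider cells with Gal4-ROR gamma fusion under metallothionein promoter, UAS reporter; 700 uM final copper sulfate induction, 20 hr, ambient temperature.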
# MCF10A rereplic: induces DNA re-replication in MCF 10a normal breast cells. MCF 10A DNA re-replication, Hoechst nuclear intensity, 48 h. Potency, µM (doses to about 46.1 µM), for inactives: top-dose activity, positive = re-replication, hits mostly activators. actives 2.9% (n = 350,000). AID 624296; also: % of control where 0% means no effect; nearly all actives have a fitted effect of over 50% in size
# * = called active by the depositor; ? = inconclusive; · = no result given; [ ] = dose if it differs, or a comment. A selection: hits, their analogues and other compounds. The true share with any hit is near 10%. Calls follow the shape of the dose curve; as a rule, active = well fitted curve in the direction sought with a large enough effect; inconclusive = small, poorly fitted or top-dose-only effect, or another doubt; inactive = no such curve, though single readings can be large; an effect the other way counts as inactive or inconclusive. Potency is read from the fitted curve at half-maximal effect.
SMILES,SW480 rerep,ELG1 repair inh,Gal4-VP16 FLuc,RORgamma inh,MCF10A rereplic
O=C(NCCNC1CCC(c2ccccc2)CC1)c1ccc(F)cc1 (stereo not given),14%,-15%,-3%,24%,1%
O=C(Nc1cccnc1)C1CC(=O)N(c2ccc(F)cc2)C1 (stereo not given),14%,12%,10%,-2%,3%
Cc1cc(Nc2nc3ccccc3nc2Cl)n(-c2ccccc2)n1,?,-7%,-3%,-43%,13µM*
CC1CCN(C2=C(NS(=O)(=O)c3ccccc3)C(=O)c3ccccc3C2=O)CC1,-12%,-15%,5%,-3%,?
Cc1cc(/C=C2/C(=N)N3C(=NC2=O)SN=C3S(C)(=O)=O)c(C)n1-c1ccc(F)cc1,-3%,?,-3%,13%,21µM*
O=C(O)c1cc2n(n1)C(C(F)(F)F)CC(C1CC1)N2 (stereo not given),?,14%,1%,5%,2%
O=S1(=O)CCC(NC(=S)NC2CCS(=O)(=O)C2)C1 (stereo not given),-11%,8%,?,22%[10 µM],-1%
CCC(=O)Nc1ccc(NC(=S)NC(=O)/C=C/c2ccccc2)cc1,13%,5%,?,13µM*,11%
Cc1ccc(C2CC2c2n[nH]c(=S)n2-c2ccc(C)cc2)cc1 (stereo not given),25%,9%,5.6µM*,3.2µM*,?
O=C(CN1CCOCCOCCOCCOCC1)Nc1ccccc1,?,?,-2%,11%,?
Cc1ccc(-c2cc(C(=O)NCc3ccco3)c3ccccc3n2)o1,4%,?,-11%,13%,-2%
COc1ccc(CNC(=O)C2=CCN(S(=O)(=O)c3ccc(C)cc3)CC2)cc1,-1%,?,4%,5%,1%
Cn1c(=O)c(-c2cccs2)nc2cnc(N3CCNCC3)nc21,·,·,0%,-27%,·
CN(C)/C=C1/NC(=S)NC1=O,1%,2%,2%,-3%,0%
CCOC(=O)c1c(-c2ccccc2Cl)csc1NC(=O)CSc1nc(C)cc(=O)[nH]1,23µM*,1%,-4%,9%,?
COCCn1c(SCC(=O)Nc2ccccc2OC)nc2ccccc2c1=O,-25%,-11%,2%,?,-42%[9.22 µM]
CCc1nnc(NC(=O)CSc2nccn2-c2cc(C)cc(C)c2)s1,?,?,?,18µM*,?
CN(C)c1ccc(-n2cccc2/C=C/[N+](=O)[O-])cc1,14%,?,-6%[10 µM],11µM*,?
COC(=O)[C@H](CC(C)C)NC(=O)c1cc2c(cn1)[nH]c1ccccc12,?,9%,-4%,0%,?
CN(C)NC(=S)NC1CCS(=O)(=O)C1 (stereo not given),-5%,1%,-14%,-26%,-2%
CCn1cc(C(=O)NN)c(=O)c2cc(F)c(NC3CCCCC3)cc21,-13%,-14%,1%,-3%,3%
CCc1cc2c(nc1CC)CCN(CC/C(C)=N/O[C@@H](C)CN1CCCCc3nc(C)c(C)cc31)C2,·,·,4%[10 µM],-1%[10 µM],·
Cc1ccc(/C=N/NC(=O)c2ccc(-n3cccc3)cc2)o1,-2%,-3%,?,18µM*,8%
C=Cc1ncc(OC)c2c1[nH]c1ccccc12,?,4%,·,·,?
COc1ccc(C)cc1Nc1n[n+](-c2ccccc2)c(-c2ccc(N(C)C)cc2)s1,?,-25%,5.6µM*,11µM*,?
SMILES,SW480 rerep,ELG1 repair inh,Gal4-VP16 FLuc,RORgamma inh,MCF10A rereplic
O=[N+]([O-])c1ccc(/C=N/Nc2ccnc3cc(Cl)ccc23)o1,3.7µM*,15%,-27%,-15%,12%
Cc1ccc2nc(NC(=O)c3ccccn3)sc2c1,0%,?,1.1µM*,0.35µM*,?
CC(C)(C)c1ccc(C(=O)NC(=S)N2CCOCC2)cc1,-3%,?,1µM*,1.1µM*,11%
Cn1nnnc1SCC(=O)Nc1cc(S(=O)(=O)N2CCCCC2)ccc1Cl,-2%,-26%,·,·,-21%
CCN(CC)C(=O)CSc1nc2cc3c(cc2c(=O)n1CCCCCC(=O)NCc1ccc(OC)cc1)OCO3,16%,-32%,-12%,-20%,18µM*
COC(=O)c1cccc(/C=N/NC(N)=S)c1O,?,5%,7.1µM*,2µM*,24%
CCCC[C@]12Cc3cc(OC)c(OC)cc3C(O1)C1=C(O2)C(=O)c2ccccc2C1=O,·,·,1%[10 µM],-19%[10 µM],·
CCNc1nc(NCC)nc(SCCOC(=O)Nc2ccc(Cl)cc2Cl)n1,-2%,?,?,?,18µM*
CC(=O)Nc1ccc(NC(=O)c2ccc(Cl)c(S(=O)(=O)N3CCc4ccccc43)c2)cc1,-3%,·,·,·,6%
O=C(N/N=C/c1ccc2ncccc2c1)c1cccc([N+](=O)[O-])c1,-5%,0%,23%,-12%,-21%
CNC(=O)c1[nH]nc2c1CCc1ccccc1-2,0%,1%,0%,32%,-23%
CCC(C#CCN1CCCCC1)(CC)OCCC#N,-6%,-24%,1%,13%,3%
Cc1oc(-c2ccc(Cl)cc2)nc1CS(=O)CC(=O)NC1CCCC1 (stereo not given),-30%,3%,-6%,8%,-3%
Cc1ccc(NC(=O)c2ccc3c(c2)OCO3)cc1S(=O)(=O)N1CCOCC1,-2%,18µM*,·,·,0%
COc1ccc(OC)c(NC(=O)CCN2C(=O)c3cccc([N+](=O)[O-])c3C2=O)c1,?,14%,-8%,?,0%
COc1ccc(-c2csc(Nc3cccnc3)n2)cc1OC,0%,?,5%,-5%,6%
CCC1CCCCN1CCCNC(=O)CN1C(=O)c2cccnc2Oc2ccc(C)cc21 (stereo not given),-13%,5%,-10%,-5%,-1%
Cc1ccc2nc3c(cc2c1)c(NC(=O)c1ccco1)nn3CC(C)C,?,?,-6%,26%,12%
CCOC(=O)c1cc2c(=O)n3ccccc3nc2n(CCOC)c1=NC(=O)c1c(-c2c(F)cccc2Cl)noc1C,?,-6%,-15%,1%,18µM*
Cc1ccc2nc(C(O)C(O)c3nc4ccc(C)cc4[nH]3)[nH]c2c1 (stereo not given),-13%,?,7.9µM*,7.1µM*,1%
Cc1ccc(S(=O)(=O)N(C)c2ccc(C(=O)Nc3cccnc3)cc2)cc1,-3%,?,-1%,53%,6%
CCC1=C2CC[C@H]3C(=O)N(CC(=O)OC)C(=O)[C@H]3[C@H]2[C@@]2(Cc3ccccc3)C(=NCCc3c[nH]c4ccccc34)OC(=O)N2C1=O,·,·,-8%,26%,·
COc1cccc(CCC(=O)Nc2cc3c(cc2C(=O)O)OCCCO3)c1OC,-5%,16%,·,·,0%
Cc1ccc(CN2CC(C(=O)Nc3cc(C)ccn3)CC2=O)cc1 (stereo not given),29µM*,?,·,·,16%
Cc1ccc(S(=O)(=O)N(CCCO)CC(O)CON=C2c3ccccc3-c3ccccc32)cc1 (stereo not given),?,?,?,?,18µM*
C=C(C)c1nc(Oc2ccccc2)nc(Oc2ccccc2)n1,?,·,·,·,4.1µM*
